PubChem BioAssay (NCI)
Compounds without any hit were thinned out: in the full panel of roughly 83,000, 20% have a hit.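 Single-dose data. Exposure time 48 hours. Values below 10 considered active.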 A number with no mark means an inactive call. Calls of active or inactive are those of the source.

Columns and labels:
Assay in all cases: NCI-60 one-dose screen, 48 h (100 = growth as untreated, 0 = no growth, -100 = all killed)
Conditions in all cases: 10 µM unless noted
HCT-15 colon = test system: HCT-15 colon
HT29 colon = test system: HT29 colon
SNB-75 CNS = test system: SNB-75 CNS
SNB-19 CNS = test system: SNB-19 CNS
U251 CNS = test system: U251 CNS
PC-3 prostate = test system: PC-3 prostate
SK-MEL-5 melanoma = test system: SK-MEL-5 melanoma
UACC-62 melanoma = test system: UACC-62 melanoma
LOX IMVI melanoma = test system: LOX IMVI melanoma
SK-MEL-28 melanoma = test system: SK-MEL-28 melanoma
SK-MEL-2 melanoma = test system: SK-MEL-2 melanoma
EKVX NSCLC = test system: EKVX NSCLC
SN12C renal = test system: SN12C renal
UO-31 renal = test system: UO-31 renal
TK-10 renal = test system: TK-10 renal
ACHN renal = test system: ACHN renal
CAKI-1 renal = test system: CAKI-1 renal
A498 renal = test system: A498 renal
CCRF-CEM leukemia = test system: CCRF-CEM leukemia
MOLT-4 leukemia = test system: MOLT-4 leukemia

SMILES	growth (HCT-15 colon)	growth (HT29 colon)	growth (SNB-75 CNS)	growth (SNB-19 CNS)	growth (U251 CNS)	growth (PC-3 prostate)	growth (SK-MEL-5 melanoma)	growth (UACC-62 melanoma)	growth (LOX IMVI melanoma)	growth (SK-MEL-28 melanoma)	growth (SK-MEL-2 melanoma)	growth (EKVX NSCLC)	growth (SN12C renal)	growth (UO-31 renal)	growth (TK-10 renal)	growth (ACHN renal)	growth (CAKI-1 renal)	growth (A498 renal)	growth (CCRF-CEM leukemia)	growth (MOLT-4 leukemia)
NCCCNc1nc2ccc(Cl)cc2c2c(=O)c3cc(F)ccc3sc12	47.9%	-12.1% (active)	54.2%	77.1%	38.1%	58.2%	94.3%	97.4%	-62.3% (active)	103%	104%	81.3%	71%	46.3%	89%	35.4%	24.4%	23.4%	12.1%	8.78% (active)
COc1cc(CCCO)c(OC)c(OC)c1OC	110%	108%	86.9%	96.1%	101%	106%	109%	94.8%	98.1%	109%	118%	105%	99.6%	90.4%	109%	106%	92.3%	83.6%	108%	110%
COc1cccc(-c2nc(-c3ccc(NC(=O)c4ccccc4)cc3)[nH]c2-c2ccnc(Br)c2)c1	-0.905% (active)	10.2%	10.7%	33.6%	30.7%	17.6%	-79.6% (active)	16.4%	-55.8% (active)	37%	29.4%	24.4%	53.8%	3.81% (active)	59.5%	24.8%	20.4%	-28.3% (active)	21.4%	15.1%
Cc1c(C(=O)NCCN2CCOCC2)cn2ncnc(Oc3ccc(NC(=O)Nc4ccc(Cl)c(C(F)(F)F)c4)cc3)c12	21.8%	7.93% (active)	22.4%	20%	14.5%	11.4%	6.48% (active)	14.8%	-50.5% (active)	16.1%	-20.8% (active)	25.2%	21.2%	52.7%	32.2%	13.6%	30.3%	-5.16% (active)	9.09% (active)	-3.35% (active)
COc1ccc2c(c1)/C(=C/c1sc(=S)n(Cc3ccco3)c1O)C=N2	17.8%	15.8%	1.19% (active)	44.5%	37%	61.6%	52.2%	38.9%	35.9%	47.4%	27%	60.2%	32.7%	58.6%	77.6%	40.6%	39.3%	-9.18% (active)	18.3%	29.2%
Cc1onc2c(-c3ccccc3)n[nH]c(=O)c12	104%	90.4%	83%	90.3%	97.6%	90.5%	105%	95.3%	104%	108%	135%	62.8%	101%	106%	78.9%	107%	74.1%	90.2%	106%	76%
COc1cccc(-c2nc(-c3ccc(NS(=O)(=O)c4ccccc4)cc3)[nH]c2-c2ccnc(Br)c2)c1	3.93% (active)	32.8%	15%	39.8%	35.4%	15.1%	41.7%	14.8%	4.69% (active)	25.6%	10.5%	32.1%	28.4%	11.8%	46.3%	11.9%	18.3%	28.4%	18.9%	4.8% (active)
CCCC1CCC(O)(C(C)(O)C(=O)NC2C(=O)N3NCCCC3C(=O)N(O)C(C)C(=O)N3NCCCC3C(=O)N3NCC(O)CC3C(=O)NC(C)C(=O)OC2C(C)C)OC1CC (stereo not given)	-64.1% (active)	-55.6% (active)	-83% (active)	-81.5% (active)	-74.2% (active)	-86% (active)	-97.3% (active)	-71.8% (active)	-72.9% (active)	-99.3% (active)	-43.7% (active)	-63.4% (active)	-67.9% (active)	0.226% (active)	-85.3% (active)	-68.1% (active)	-82.6% (active)	-95.5% (active)	-84.5% (active)	-82.7% (active)
CN1C(=O)N(C)C2Nn3c(s/c(=C\c4ccccc4)c3=O)=NC21 (stereo not given)	93.1%	106%	71.4%	95.6%	96.2%	101%	101%	90.9%	92.6%	105%	109%	96.5%	95.6%	81.8%	115%	97.8%	82.7%	68%	99.5%	109%
CCOc1cccc(NC2=C(Br)C(=O)C(C)=C(C)C2=O)c1	98.6%	107%	56.3%	94%	97.3%	73.8%	89%	81.5%	26%	104%	95.5%	92.4%	85%	71.7%	155%	85.8%	96%	109%	3.35% (active)	2.57% (active)
COc1c(B(O)O)cc(F)cc1-c1nc2ccc3[nH]ncc3c2c2c1CCCC2	3.63% (active)	13%	-94.5% (active)	11.3%	11.8%	13.3%	17.1%	20.6%	2.28% (active)	21.3%	18.7%	10.2%	11.6%	5.35% (active)	21.5%	9.67% (active)	-5.6% (active)	-67.9% (active)	10.9%	9.89% (active)
NCCCNc1nc2ccccc2c2c(=O)c3cc(OC(F)(F)F)ccc3sc12	-78.1% (active)	-32.9% (active)	58.6%	7.57% (active)	-63% (active)	42.9%	59.9%	88.9%	-97.3% (active)	84.7%	89.3%	67.9%	41.3%	33.8%	64.7%	-22.8% (active)	-72.7% (active)	21.4%	-2.58% (active)	-39.5% (active)
Oc1ccc(Cl)cc1Cc1cc(Cl)cc(Cl)c1O	41.2%	107%	60.5%	34.8%	13%	-0.0941% (active)	5.53% (active)	-9.82% (active)	20.2%	31.2%	37.4%	35.6%	20.4%	44.8%	79.5%	27.9%	49.6%	85.9%	19.5%	19.2%
Cc1nc2ccccc2n1CC1C(=O)NC(=O)NC1=O	106%	107%	94.1%	98.5%	99.4%	103%	100%	103%	100%	108%	120%	106%	104%	91.3%	107%	109%	104%	-34.3% (active)	103%	98.1%
CN1CCN(Cc2ccc(NC(=O)c3ccc(C(C)(C)C)c(C#Cc4cnc5cccnn45)c3)cc2C(F)(F)F)CC1	-73.2% (active)	-83.5% (active)	74.8%	-63.1% (active)	-87.9% (active)	-65.6% (active)	-60.3% (active)	-71% (active)	-87.7% (active)	-68.8% (active)	33.7%	-32.8% (active)	-67.4% (active)	-47% (active)	-93.8% (active)	-75.2% (active)	-45.1% (active)	75.5%	-36.7% (active)	-57% (active)
COc1ccc2sc3c(NCCO)nc4ccccc4c3c(=O)c2c1	81%	101%	103%	95.4%	93.1%	91.4%	93.7%	94.5%	88%	122%	107%	70.3%	96.6%	79.4%	103%	98.1%	90.5%	48.7%	75.3%	89.3%
